From PubChem BioAssay (Tox21)
Results filed as inconclusive are left out. Calls of active or inactive are those of the source. Unless noted, the call rests on the fitted dose curve.

What was measured:
[1] = qHTS assay to identify small molecule agonists of the vitamin D receptor (VDR) signaling pathway - cell viability counter screen (AID 743224; active means well fitted curve in the direction sought with a large enough effect in the repeat runs; an effect the other way counts as inactive or inconclusive; further: series mostly up to about 63 µM; nearly all actives have a fitted effect of over 50% in size)
How it was run: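 Cytotoxicity counter screen: VDR-bla cells, 16 h compound exposure at 37C, 5% CO2; CellTiter-Glo luminescence, 30 min RT, same wells as bla read.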

[2] = qHTS assay to identify small molecule antagonists of the vitamin D receptor (VDR) signaling pathway - cell viability counter screen (AID 743225; active means well fitted curve in the direction sought with a large enough effect in the repeat runs; an effect the other way counts as inactive or inconclusive; further: nearly all actives have a fitted effect of over 50% in size)
How it was run: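 Cytotoxicity counter screen read by CellTiter-Glo luminescence (30 min, room temperature) in the same wells as the VDR-bla antagonist readout. HEK 293T VDR-UAS-bla cells had 16 h at 37C with compound and 3 nM (final) 1-alpha,25-dihydroxyvitamin D3, then 2 h with FRET substrate.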

[3] = qHTS assay to identify small molecule agonists of the NFkB signaling pathway (AID 1159509; active means well fitted curve in the direction sought with a large enough effect in the signal ratio in the repeat runs, not every such curve was filed as active; the % refers to the signal ratio; further: series mostly up to about 61 µM)
How it was run: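 Pathway activation was measured in ME-180 cells stably expressing beta-lactamase under NF-kB response element control. Substrate cleavage was read as the 460/530 nm emission shift after 5 hr compound incubation.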

[4] = qHTS assay to identify small molecule agonists of the NFkB signaling pathway - cell viability counter screen (AID 1159515); further: series mostly up to about 61 µM; nearly all actives have a fitted effect of over 55% in size
How it was run: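 ME-180 NFkB-bla cells, 2,000/well; overnight attach; compound 5 hr, 37 C/5% CO2; LiveBLAzer substrate 1.5 hr RT; then CellTiter-Glo in same wells, 30 min RT, luminescence read.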

[5] = qHTS assay to identify small molecule agonists of the endoplasmic reticulum stress response signaling pathway (AID 1159516; active means well fitted activation curve with a large enough effect in the signal ratio in the repeat runs, not every such curve was filed as active; the % refers to the signal ratio)
How it was run: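 HeLa ESRE-bla reporter line; cpd 5 h, 37 C/5% CO2; LiveBLAzer B/G FRET substrate 2 h RT; ex 405, em 460/530 nm.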

[6] = qHTS assay to identify small molecule agonists of the endoplasmic reticulum stress response signaling pathway - cell viability counter screen (AID 1159517);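 further: HeLa cells carrying an ER stress response element beta-lactamase reporter; series mostly up to about 61 µM; nearly all actives have a fitted effect of over 50% in size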
How it was run: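 ESRE-bla HeLa cells (1,500/well) were plated overnight at 37 C and exposed to compounds for 5 hr. After the 2 hr beta-lactamase substrate read, CellTiter-Glo went into the same wells, and luminescence was read after 30 min at room temperature.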

[7] = biological target: Nuclear receptor ROR-gamma (Homo sapiens) (UniProt P51449); experiment: qHTS assay to identify small molecule antagonists of the retinoid-related orphan receptor gamma (ROR-gamma) signaling pathway (AID 1159521; active means well fitted curve in the direction sought with a large enough effect in the repeat runs; an effect the other way counts as inactive or inconclusive; further: top concentration of the series differs between compounds; nearly all actives have a fitted effect of over 50% in size)
How it was run: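 Antagonist read-out: drop in luminescence (ONE-Glo) from an RORE-LUC reporter in CHO cells with doxycycline-inducible ROR-gamma; 2 hr compound pretreatment, 1 uM doxycycline, 16 hr incubation at 37 C.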

[8] = qHTS assay to identify small molecule agonists of the AP-1 signaling pathway - cell viability counter screen (AID 1159525); further: nearly all actives have a fitted effect of over 55% in size
How it was run: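 Intracellular ATP by Cell Titer Glo luminescence (30 min, RT) in the same ME-180 AP-1-bla wells after the 5 h compound exposure at 37 °C. Normalised to tetra n-octyl ammonium bromide and DMSO controls.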

[9] = qHTS assay to identify small molecule agonists of the AP-1 signaling pathway (AID 1159526)
[10] = qHTS assay to identify small molecule antagonists of the retinoid-related orphan receptor gamma (ROR-gamma) signaling pathway - cell viability counter screen (AID 1159520; active means well fitted curve in the direction sought with a large enough effect in the repeat runs; an effect the other way counts as inactive or inconclusive; further: nearly all actives have a fitted effect of over 50% in size)
How it was run: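 Cytotoxicity was read from cellular ATP (CellTiter-Glo luminescence) after 16 hr at 37 C with 1 uM doxycycline induction. The inducer was added 2 hr after compound transfer to Tet-on ROR gamma CHO cells.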

Measured: Potency

CCSC(=O)N(CC(C)C)CC(C)C
not listed: [10]
inactive: all other assays above

CC(C)NC(=O)NC(C)C
not listed: [10]
inactive: all other assays above

Cc1c(NC(C)C)c(=O)n(-c2ccccc2)n1C
not listed: [10]
inactive: all other assays above

CC(=O)OCC(=O)[C@@]1(O)CCC2C3CCC4=CC(=O)CC[C@]4(C)C3[C@@H](O)C[C@@]21C (some centres not stated)
not listed: [10]
inactive: all other assays above

COC(=O)c1ccc(C)cc1C1=NC(C)(C(C)C)C(=O)N1 (configuration not stated)
not listed: [10]
inactive: all other assays above

CC(=O)OC/C=C(\C)CC/C=C(\C)CCC=C(C)C
not listed: [10]
inactive: all other assays above

CO[C@]12C[C@@H](COC(=O)c3cncc(Br)c3)CN(C)[C@@H]1Cc1cn(C)c3cccc2c13
not listed: [1] | [10]
inactive: all other assays above

CCCCCCOC(=O)CCCCC(=O)OCCCCCC
not listed: [1] | [10]
inactive: all other assays above

CC(=O)c1ccccc1O
not listed: [10]
inactive: all other assays above

CC(C)(CC(=O)O)C(=O)O
not listed: [10]
inactive: all other assays above

CC(C)CCCC(C)N (configuration not stated)
not listed: [1] | [10]
inactive: all other assays above

CC(C)c1cc2c(cc1S(=O)(=O)O)[C@@]1(C)CCC[C@@](C)(C(=O)O)[C@@H]1CC2
not listed: [2] | [5]
inactive: all other assays above

CCCCOCCOCCOCc1cc2c(cc1CCC)OCO2
not listed: [1] | [10]
inactive: all other assays above

CC(C)(O)C(=O)c1ccccc1
not listed: [5]
inactive: all other assays above

CN1CCN(c2cc3c(cc2F)c(=O)c(C(=O)O)cn3-c2ccc(F)cc2)CC1
not listed: [2] | [5]
inactive: all other assays above

N=c1nc(N2CCCCC2)cc(N)n1O
not listed: [10]
inactive: all other assays above

CC(=O)CC(C)(C)C1CCCCC1
not listed: [10]
inactive: all other assays above

CCn1nc(C(=O)O)c(=O)c2cc3c(cc21)OCO3
not listed: [10]
inactive: all other assays above

O=c1n(CCO)c(=O)n(CCO)c(=O)n1CCO
not listed: [5]
inactive: all other assays above

CC[N+](C)(C)c1cccc(O)c1
not listed: [10]
inactive: all other assays above

C[N+](C)(C)CCCCCC[N+](C)(C)C
not listed: [10]
inactive: all other assays above

CS(=O)(=O)O
not listed: [10]
inactive: all other assays above
